EBNA-1 inh – EBNA-1 DNA-binding inhibitors, primary screen, biochemical, fluorescence polarization; inhibition, % at 14.8 µM; 0.34% of 300,000 active; AID 1950, 2009; in the data active = inhibition above about 28%
ZTA DNA inh – blocks Epstein-Barr virus ZTA, an EBNA-1 counter-screen; P03206; ZTA-DNA binding, fluorescence polarization; inhibition, % at 11 µM; 0.15% of 320,000 active; in the data active = inhibition above about 33%
Target sequence (P03206 whole entry, looked up): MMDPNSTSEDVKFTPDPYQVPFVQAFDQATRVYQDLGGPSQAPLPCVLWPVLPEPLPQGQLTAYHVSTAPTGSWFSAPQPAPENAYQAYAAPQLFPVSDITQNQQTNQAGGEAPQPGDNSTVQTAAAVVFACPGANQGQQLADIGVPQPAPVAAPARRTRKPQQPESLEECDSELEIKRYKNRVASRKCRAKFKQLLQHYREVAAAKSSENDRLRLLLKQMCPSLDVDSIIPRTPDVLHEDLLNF
PAFAH1B2 FP inh – PAFAH1B2 enzyme inhibitors, primary screen, biochemical, fluorescence polarization, human. Platelet-activating factor acetylhydrolase IB subunit alpha2 (Homo sapiens), P68402. recombinant PAFAH1B2, FP-rhodamine activity probe. inhibition, % at 3.39 µM. 1.2% of 340,000 active. AID 492953, 2010;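 active = inhibition above the mean of all tested compounds plus 3 SD, cut at about 24% in these data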
Target sequence (P68402 whole entry, looked up): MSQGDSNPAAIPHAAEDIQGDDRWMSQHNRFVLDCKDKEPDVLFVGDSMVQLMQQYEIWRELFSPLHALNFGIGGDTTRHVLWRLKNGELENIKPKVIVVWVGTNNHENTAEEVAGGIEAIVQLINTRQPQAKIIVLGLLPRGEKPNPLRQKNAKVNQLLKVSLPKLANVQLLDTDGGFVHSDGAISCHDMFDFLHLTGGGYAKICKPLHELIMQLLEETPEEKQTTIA
PAFAH2 inh – PAFAH2 enzyme inhibitors, primary screen, biochemical, fluorescence polarization, human | Platelet-activating factor acetylhydrolase 2, cytoplasmic (Homo sapiens), Q99487 | recombinant PAFAH2, FP-rhodamine activity probe | inhibition, % at 3.39 µM | 0.99% of 340,000 active | AID 492956, 2010;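 active = inhibition above the mean over all tested compounds plus 3 SD, cut at about 30% in these data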;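 note: inhibitors block probe labeling of enzyme so polarization drops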
PAFAH1B3 FP inh – PAFAH1B3 enzyme inhibitors, primary screen, biochemical, fluorescence polarization, human. Platelet-activating factor acetylhydrolase IB subunit alpha1 (Homo sapiens), Q15102. recombinant PAFAH1B3, FP-rhodamine probe. inhibition, % at 3.39 µM. 0.28% of 340,000 active. AID 492972, 2010;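 active = inhibition above the screen-wide average of all tested compounds plus 3 SD, cut at about 25% in these data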
rCAG binder – binders of r(CAG) RNA repeats, primary screen, biochemical, fluorescence; r(CAG) RNA repeat, TO-PRO-1 dye displacement fluorescence; inhibition, % at 3 µM; 1.3% of 370,000 active; AID 651821, 2012;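 active = inhibition above the plate cutoff, the mean of all test compounds on that plate plus 3 SD, cut at about 35% in these data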;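 note: higher means more dye released from RNA so lower well fluorescence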
rCAG bind conf – small molecules binding CAG repeat RNA – biochemical, fluorescence, confirmation | shares compounds with rCAG binder | r(CAG) RNA repeat, TO-PRO-1 dye displacement fluorescence | inhibition, % at 3 µM | 70% of 4,300 active;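 active = inhibition above a per-plate cutoff, the mean inhibition of sample wells plus 3 SD, cut at about 35% in these data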;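 note: loss of TO-PRO-1 fluorescence as compound displaces dye from 1x1 AA loop RNA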
DNA CAG counter – displacement of TO-PRO-1 from CAG DNA duplex, counter-screen for rCAG RNA repeat binder project, biochemical, fluorescence, TO-PRO-1 dye, d(CAG) DNA oligo; shares compounds with rCAG binder; d(CAG) DNA oligo TO-PRO-1 dye displacement; inhibition, % at 3 µM; 94% of 4,300 active; AID 652068, 2013;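 active = inhibition above its plate's cutoff, the mean test-well inhibition plus 3 SD, cut at about 4.8% in these data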;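 note: hits displace the dye from DNA and so lower well fluorescence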
DNA CAG DR – inhibitors of DNA CAG/GTC TO-PRO-1 complex, dose response, counter-screen for rCAG RNA repeat binder project, biochemical, fluorescence, TO-PRO-1 dye; shares compounds with rCAG binder; DNA CAG/GTC duplex TO-PRO-1 dye displacement fluorescence; IC50, µM; 20% of 250 active; AID 686960, 2013; in the data active = IC50 below about 10 µM
Hits are given with their value. Compounds with a hit are over-represented: about 2.9% of the library has one in this group of screens.

Screening O=S1(=O)C=CCN1Cc1cn(Cc2ccc(F)cc2)nn1 returned rCAG binder inactive.
Screening Cc1nc(NC(=O)COC(=O)CCc2ccccc2)c(Cl)cc1Cl returned PAFAH1B2 FP inh inactive, PAFAH2 inh inactive, PAFAH1B3 FP inh inactive and rCAG binder inactive.
Screening Cc1ccc2c(c1)c(CC(=O)Nc1ccc(C)c(F)c1)c(C(=O)O)n2C returned EBNA-1 inh inactive, ZTA DNA inh inactive, PAFAH1B2 FP inh inactive, PAFAH2 inh inactive, PAFAH1B3 FP inh inactive, rCAG binder 49, rCAG bind conf 44 and DNA CAG counter 13.
For O=C(NC(=S)Nc1sc2c(c1C(=O)O)CCCC2)c1ccccc1 the results were EBNA-1 inh inactive, ZTA DNA inh inactive, PAFAH1B2 FP inh inactive, PAFAH2 inh 80.8, PAFAH1B3 FP inh inactive, rCAG binder 72.0, rCAG bind conf 55.7 and DNA CAG counter 20.4.
CCN1Cc2nnn(CC3CCCCC3)c2-c2ccccc2S1(=O)=O was read as rCAG binder inactive.
Screening CCN(c1cccc(C)c1)S(=O)(=O)c1nnc(NC(=O)c2ccco2)s1 returned EBNA-1 inh inactive, ZTA DNA inh inactive, PAFAH1B2 FP inh inactive, PAFAH2 inh inactive, PAFAH1B3 FP inh inactive, rCAG binder 39, rCAG bind conf inactive and DNA CAG counter 6.5.
`N#Cc1c(-c2cccc(Br)c2)cc(-c2ccco2)[nH]c1=O` gave EBNA-1 inh inactive, ZTA DNA inh inactive, PAFAH1B2 FP inh inactive, PAFAH2 inh inactive, PAFAH1B3 FP inh inactive, rCAG binder 51, rCAG bind conf 45 and DNA CAG counter 16.
For CCOc1ccccc1C(=O)N1CCC(Oc2cccnc2)CC1 the results were rCAG binder inactive.
`CN(C)c1ccc(C(C(=O)NCC2CCCO2)N(Cc2ccccc2)C(=O)c2snc(C(N)=O)c2N)cc1` (stereo not drawn) gave EBNA-1 inh inactive, ZTA DNA inh inactive, PAFAH1B2 FP inh inactive, PAFAH2 inh inactive, PAFAH1B3 FP inh inactive and rCAG binder inactive.
O=C(O)CSc1cc(C(=O)c2ccccc2O)cn2c(=O)c3c(-c4ccccc4)csc3nc12 was read as EBNA-1 inh inactive, ZTA DNA inh inactive, PAFAH1B2 FP inh inactive, PAFAH2 inh inactive, PAFAH1B3 FP inh inactive, rCAG binder 53, rCAG bind conf 90 and DNA CAG counter 74.
Cc1ccc(/C=C/C(=O)NC(=S)Nc2ccc(S(=O)(=O)Nc3cc(C)on3)cc2)cc1 was read as EBNA-1 inh inactive, ZTA DNA inh inactive, PAFAH1B2 FP inh inactive, PAFAH2 inh inactive, PAFAH1B3 FP inh inactive, rCAG binder 80, rCAG bind conf 77 and DNA CAG counter 46.
For Cc1[nH]n(-c2ccccc2)c(=O)c1C(c1cccc([N+](=O)[O-])c1O)c1c(C)[nH]n(-c2ccccc2)c1=O the results were EBNA-1 inh inactive, ZTA DNA inh inactive, PAFAH1B2 FP inh inactive, PAFAH2 inh inactive, PAFAH1B3 FP inh inactive, rCAG binder 79.5, rCAG bind conf 46.2 and DNA CAG counter 13.1.
`COC(=O)[C@@]12C[C@@H](CC(=O)N3CCCCC3)C(=O)N(Cc3ccco3)C1=CCC(C)(C)C2` gave rCAG binder inactive.
`COc1cc(/C=C2\SC(=Nc3ccc(N4CCOCC4)cc3)N(C)C2=O)ccc1OC(C)C(=O)O` (stereo not drawn) gave EBNA-1 inh inactive, ZTA DNA inh inactive, PAFAH1B2 FP inh inactive, PAFAH2 inh inactive, PAFAH1B3 FP inh inactive, rCAG binder 41.3, rCAG bind conf 52.3 and DNA CAG counter 17.0.
